# From PubChem
# A selection: hits, their analogues and other compounds. The true share with any hit is near 19%.
# DT40 TDP1 no CPT: qHTS for Inhibitors of human tyrosyl-DNA phosphodiesterase 1 (TDP1): qHTS in cells in absence of CPT | DT40 Tdp1-/- hTDP1 cells, no CPT, ATP luminescence, 48 h | Potency, µM (highest dose often 46.2 µM), for the others: at the top dose activity change, negative = growth inhibition, most hits filed as inhibitors | 420,000 compounds, 15% hits | AID 686978, 2013; note: potency is the fitted concentration of half-maximal effect; nearly all actives have a fitted effect of over 55% in size
#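 Chicken DT40 Tdp1-/- cells complemented with human TDP1, screened without camptothecin (DMSO vehicle only), 400 cells/well. Compounds pin-transferred, cells incubated at 37 °C for at least 48 hr. Growth read as ATP-dependent luminescence (CellTiter-Glo, 30 min at RT).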
# IL-1B inflam inh: qHTS for Inhibitors of Inflammasome Signaling: IL-1-beta AlphaLISA Primary Screen; THP-1 LPS/ATP IL-1B secretion, AlphaLISA, 16 h; stronger effect = lower value; activity change, % at 57.5 µM; 360,000 compounds, 4.7% hits; AID 743279, 2014; in the data active = activity change below about -50%; inconclusive = mostly about -30% to -49%
#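 THP-1 cells pretreated 1 hr with compounds (up to 57.5 uM final), then stimulated with LPS (250 ng/mL final) plus ATP (1.25 mM final); secreted IL-1B measured by AlphaLISA after 16 hr, decreased signal indicating inhibition.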
# HT1080 IDH1KD tx: qHTS for induction of synthetic lethality in tumor cells producing 2HG: qHTS for the HT-1080-IDH1KD cell line. HT-1080 IDH1 knockdown viability, ATP luminescence, 48 h. Potency, µM (doses to about 46.1 µM), inactives show top-dose activity, negative = toxicity, usual class: cytotoxic. 360,000 compounds, 2% hits;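 note: potency is the fitted concentration of half-maximal effect; 0% = DMSO wells and -100% = cell-free medium wells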
#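 After a 2 h attachment period, IDH1KD HT-1080 cells took pin-transferred compound for 48 h at 37 °C; ATP-based luminescence after 10 min room-temperature reagent incubation reported viability.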
# TDP1 cell CPT: qHTS for Inhibitors of human tyrosyl-DNA phosphodiesterase 1 (TDP1): qHTS in cells in presence of CPT. chicken DT40 Tdp1-/-;hTDP1 cells + 20 nM CPT, ATP luminescence, 48 h. Potency, µM (doses to about 46.2 µM), for inactives: top-dose activity change, negative = growth inhibition, most hits filed as inhibitors. 420,000 compounds, 12% hits. AID 686979, 2013; note: potency is the fitted concentration of half-maximal effect; nearly all actives have a fitted effect of over 55% in size
#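 Chicken DT40 Tdp1-/- cells stably complemented with human TDP1 were seeded at 400 cells/well in medium containing 20 nM camptothecin, exposed to pin-transferred compounds, and grown at 37 °C for at least 48 hr. Viability was read as ATP luminescence.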
# HT1080-NT tox: qHTS for induction of synthetic lethality in tumor cells producing 2HG: qHTS for the HT-1080-NT fibrosarcoma cell line. Potency, µM (doses to about 46.1 µM), without a hit: at the top dose activity, negative = less viability, usual class: cytotoxic. HT-1080-NT fibrosarcoma viability, CellTiter-Glo ATP luminescence, 48 h. 360,000 compounds, 1.6% hits;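 note: NT is the 2HG producing partner of a matched IDH1 knockdown line; potency is the fitted concentration of half-maximal effect; 0% = DMSO-treated cells and -100% = media-only wells without cells; nearly all actives have a fitted effect of over 55% in size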
#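 Viability by CellTiter-Glo luminescence after 48 h compound exposure at 37C of HT-1080-NT cells (750/well, RPMI, 5% FBS). % activity scaled between DMSO wells and medium-only wells, then curve-fitted and categorized by curve class.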
# * hit, by the source's call; u = inconclusive; x = no result shown. Unless noted, calls come from the whole dose curve; as a rule, active = well fitted curve in the direction sought with a large enough effect; inconclusive = small, poorly fitted or top-dose-only effect, or another doubt; inactive = no such curve, though single readings can be large; an effect the other way counts as inactive or inconclusive. Unless noted, % is set by controls: 0 for no effect and ±100 for the full control effect.
SMILES,DT40 TDP1 no CPT,IL-1B inflam inh,HT1080 IDH1KD tx,TDP1 cell CPT,HT1080-NT tox
Cc1cccc(NCc2nc3ccccc3n2C)c1,-6%,5,4%,-7%,-1%
CC(C)c1ccc(N2CC(C)(C)C2=O)cc1,-14%,1,0%,19%,12%
CC(NC(=O)c1ccc(Nc2nc3ccccc3n3nnnc23)cc1)c1ccccc1 (stereo not given),7.3µM*,x,x,13µM*,x
CCCCN(C=O)c1c(CC)nc2c(OCC(=O)C(C)(C)C)cccn12,-25%,26,11%,u,22%
CN(C)C(=O)CCc1ccc2c3c([nH]c2c1)[C@]1(CCC2CCCC2)[C@@H](C(=O)N2CCOCC2)C[C@H](CC(=O)NCC24CC5CC(CC(C5)C2)C4)C(=O)N1CC3,23µM*,-27,5%,u,8%
CN(N)C(=S)Nc1ccc(Cl)cc1,-2%,1,8%,-3%,24%
O=C(Cn1ncc2c([nH]c3ccccc32)c1=O)NCCc1ccc(Cl)cc1,-12%,-9,0%,-3%,-3%
CN1CCC(N(C)C(=O)/C(C#N)=C/c2ccccc2)CC1,0%,-18,8%,-25%,21%
O=C(CCc1nc2ccccc2c(=O)[nH]1)Nc1cccc(S(=O)(=O)N2CCCCC2)c1,21µM*,-3,0%,u,-2%
CC(C(=O)Nc1ccc(C(F)(F)F)cc1)N(C)CC(=O)N1CCN(Cc2ccccc2)CC1 (stereo not given),u,-51*,-15%,u,-1%
CC(C)Cc1ccc(/C=C/C(=O)NC2CC2)cc1,u,-23,-11%,-22%,2%
Cc1[nH]c2ccccc2c1/C=N/NC(=O)c1cccc([N+](=O)[O-])c1,u,2,-3%,-17%,0%
COc1ccc(-c2noc(CCC(=O)NC3CCCCCC3)n2)cc1OC,u,-19,1%,u,2%
O=C(NCCCc1nc2ccccc2n1Cc1ccccc1)C1CCCCC1,16µM*,x,x,18µM*,x
Cc1cc(NCCCN2CCOCC2)n2nc(C)c(-c3ccccc3)c2n1,16µM*,-14,-22%,16µM*,-24%
Clc1ccc(OCCN2CCCCC2)cc1Cl,u,35,-1%,-21%,-2%
O=C(c1cnccn1)N1CCC2(CC1)CCN(c1ccccn1)CC2,-7%,x,x,2%,x
CCOc1ccc(-c2cc3nc(C4CCN(C(=O)OC(C)(C)C)CC4)c(C(=O)Nc4c(C)cccc4C)cn3n2)cc1,13µM*,x,x,15µM*,x
CC(C)C(=O)Nc1nnc(-c2ccccc2)o1,-20%,5,0%,-17%,3%
Cc1cc(S(=O)(=O)Nc2noc3ccccc23)ccc1F,13%,-2,-1%,2%,-5%
CCC(C)c1ccc(N(CC(=O)NC(C)(C)C)C(=O)CNC(=O)c2cccs2)cc1 (stereo not given),18µM*,-5,-17%,u,-13%
Cc1ccccc1CC(=O)Nc1ccc2c(c1)c(=O)n(C)n2-c1cccs1,3.3µM*,0,-28%,u,u
Cc1ccc(S(=O)(=O)NCC(=O)N(CC2CCCO2)C(C(=O)NCC2CCCO2)C(C)C)cc1 (stereo not given),0%,6,17%,15%,16%
O=C(Nc1nc2n(n1)C(c1ccc(F)cc1)C=C(c1ccccc1)N2)c1ccc(Cl)cc1 (stereo not given),18µM*,x,x,u,x
CC(C)(C)S(=O)(=O)c1cnc(-c2ccc(Cl)cc2)nc1N,-24%,15,1%,2%,-2%
SMILES,DT40 TDP1 no CPT,IL-1B inflam inh,HT1080 IDH1KD tx,TDP1 cell CPT,HT1080-NT tox
O=C(c1ccc(Cl)c(Cl)c1)N1CCC(=O)N(C(COCc2cccc(Cl)c2)Cc2ccccc2)CC1 (stereo not given),u,-68*,u,u,u
O=C(CCS(=O)(=O)c1ccccc1)Nc1nc2cc3c(cc2s1)OCO3,u,-52*,u,u,-30%
Cc1ccc(S(=O)(=O)N2[C@@H](c3ccc(Cl)cc3)C(C(=O)O)=C[C@H]2C(C)(C)C)cc1,-20%,32,-4%,-12%,0%
Cc1cc(Br)ccc1SCC(=O)OCC(O)=C(C#N)c1nc2ccccc2[nH]1,4.6µM*,-102*,7%,4.6µM*,6%
O=C(COc1ccc(F)cc1)NCc1ccc2c(c1)CCN2C(=O)c1ccc(F)cc1,-23%,x,x,-19%,x
CCc1nnc(NC(=O)c2cc(S(=O)(=O)N3CCOCC3)ccc2N2CCCCC2)s1,u,-70*,-10%,1%,-3%
CSc1cccc(NC(=S)N2CCC(c3ccccc3)C2)c1 (stereo not given),16µM*,u,-6%,-17%,-24%
COc1ccc(OC)c(Nc2cc3ccccc3c(=O)[nH]2)c1,1.8µM*,63,18µM*,1.3µM*,u
Cc1nn(-c2ccccc2)c(C)c1/C=N/NC(=O)c1ccccc1O,-12%,-21,-2%,0%,1%
CCOC(=O)c1ccc(S(=O)(=O)Nc2ccc(N3CCOCC3)cc2)cc1,u,1,0%,21µM*,0%
Nc1c(C(=O)c2ccc(F)cc2)sc(Nc2ccccc2F)c1S(=O)(=O)c1ccc(Br)cc1,8.2µM*,x,x,5.2µM*,x
CCCN1C(=O)/C(=C/c2c(NCCCOC(C)C)nc3c(C)cccn3c2=O)SC1=S,u,17,-15%,-10%,-3%
COCCCn1c(=O)c2sccc2n2c(CCCC(=O)NCc3ccc(F)cc3)nnc12,u,-10,0%,-14%,-2%
Cc1c(NC(=O)CS(=O)(=O)c2ccccc2)c(=O)n(-c2ccccc2)n1C,13%,10,6%,11%,15%
O=C(COc1nncc2ccccc12)NCC(F)(F)F,12%,14,16%,-1%,-2%
Cn1nc2c(c1C(=O)N1CCCC(C(=O)c3cc(F)ccc3F)C1)CCCC2 (stereo not given),-36%,7,-3%,16µM*,-8%
O=C(NC1CCCCC1)c1ccc2c(c1)sc1nc(-c3ccccc3)cn12,10µM*,x,x,u,x
CCCCn1nnnc1C1(C)CCC(=O)N1CCCn1ccnc1 (stereo not given),16µM*,-7,u,21µM*,u
COCCNC(=O)/C(C#N)=C/C=C/c1ccccc1,u,-93*,-7%,-25%,-21%
Cc1nc(NCc2ccc3c(c2)OCO3)c2oc3ccccc3c2n1,-26%,-52*,-17%,-21%,u
CCOC(=O)c1sc(NC(=O)c2nc3ncccn3n2)c(C(=O)OC(C)C)c1C,-5%,x,x,-1%,x
CCn1ncc(Cl)c1C(=O)Nc1cc(Cl)ccc1Cl,-11%,0,-5%,u,-4%
